GLD-1 RNA inh = GLD-1-TGE RNA interaction inhibition (C. elegans); inhibition, % at 5.96 µM; actives 0.44% (n = 320,000); purified GLD-1 + fluorescein TGE RNA, fluorescence polarization; Q17339;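 active means percent inhibition above a per-plate cutoff, the plate mean of test compounds plus 3 SD, cut at about 30% in these data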;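 further: 0% = DMSO wells with GLD-1 and probe and 100% = wells lacking GLD-1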
Bcl-xL primary = inhibitors of human Bcl-xL. Q07817. GST-Bcl-xL / FITC-Bim BH3 peptide fluorescence polarization. inhibition, % at 10.9 µM. actives 0.7% (n = 320,000). AID 2129;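 active means inhibition above the mean of all tested compounds plus 3 SD, cutoff set per campaign, cut at about 30% in these data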;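 further: 0% = DMSO wells and 100% = unlabeled Bim-BH3 peptide competitor; inhibitors lower millipolarization by displacing the labeled peptide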
Target sequence (Q07817 whole entry, looked up): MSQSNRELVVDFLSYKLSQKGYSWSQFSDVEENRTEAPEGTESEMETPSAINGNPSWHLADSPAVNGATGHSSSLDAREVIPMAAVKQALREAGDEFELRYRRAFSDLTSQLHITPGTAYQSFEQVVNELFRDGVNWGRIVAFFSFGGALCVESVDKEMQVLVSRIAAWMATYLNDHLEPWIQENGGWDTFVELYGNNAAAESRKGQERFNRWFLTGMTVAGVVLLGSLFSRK
eLon inh = inhibitors of E. coli Lon protease; actives 0.42% (n = 360,000); inhibition, % at 7.94 µM; purified E. coli Lon protease, fluorescence polarization; in the data active means inhibition above about 13%, passing the limit was not always enough;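 further: 0% = enzyme with probe and DMSO and 100% = no enzyme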
RTF Ca sens inh = cardiac RTF calcium desensitization; actives 0.12% (n = 340,000); AID 493244; inhibition, % at 7.15 µM; IANBD-labeled cardiac RTF, Ca2+ fluorescence;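 active means inhibition above the mean inhibition of all tested compounds plus 3 SD, cut at about 17% in these data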;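 further: assay run at fixed EC70 calcium of 1.6 mM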
cardiac RTF act = cardiac RTF calcium sensitization | P19429+P45379 | IANBD-labeled TnC RTF fluorescence at EC20 calcium; 0% EC20 calcium, 100% full calcium | activation, % at 7.2 µM | actives 0.24% (n = 340,000) | AID 493008;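 active means activation above the mean over all tested compounds plus 3 SD, cut at about 30% in these data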;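 further: rise in fluorescence read as greater calcium sensitivity of cardiac thin filaments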
* = called active by the depositor. Compounds with a hit are over-represented: about 1.2% of the library has one in this group of screens.

What do the screens show for `CCOC(=O)Cn1c(=O)oc2cc(S(=O)(=O)Nc3cccc(C)c3)ccc21`?
GLD-1 RNA inh: 0; Bcl-xL primary: 0; eLon inh: -9; RTF Ca sens inh: -1; cardiac RTF act: 1

Results for COc1ccc(C(=O)/C=C/Nc2cccc(O)c2)cc1 ?
GLD-1 RNA inh: -2; Bcl-xL primary: 46*; eLon inh: -3; RTF Ca sens inh: -11; cardiac RTF act: 3

What do the screens show for `CN1CCN(C(=O)c2ccc3c(c2)N(Cc2ccc(Cl)cc2)C(=O)c2ccccc2S3=O)CC1` (stereo not given)?
GLD-1 RNA inh: -4; Bcl-xL primary: -1; eLon inh: -1; RTF Ca sens inh: -4; cardiac RTF act: 6

Results for O=C1/C(=C/c2ccco2)Oc2c1ccc(O)c2CN1CCCCC1 ?
GLD-1 RNA inh: 34*; Bcl-xL primary: 79*; eLon inh: -15; RTF Ca sens inh: -6; cardiac RTF act: 2

Results for N[C@@H]1CONC1=O ?
GLD-1 RNA inh: 2; Bcl-xL primary: -8

What do the screens show for `COc1cccc(CC(NC(C)=O)C(=O)NC2CCN(c3nc(C)cc(C)c3C#N)CC2)c1OC` (stereo not given)?
GLD-1 RNA inh: 5; Bcl-xL primary: 5; eLon inh: 8; RTF Ca sens inh: -1; cardiac RTF act: 16

What do the screens show for `CCN(CC)c1ccc(C(=C2C=CC(=[N+](CC)CC)C=C2)c2ccccc2)cc1`?
eLon inh: 11; RTF Ca sens inh: -1; cardiac RTF act: 2

What do the screens show for `Cc1nnc(N2CCOCC2)c2nn(-c3cccc(Cl)c3)c(C)c12`?
GLD-1 RNA inh: -45; Bcl-xL primary: -6; eLon inh: -24; RTF Ca sens inh: -38; cardiac RTF act: 33*

How did O=[N+]([O-])c1ccc(O)c2cccnc12 do in these assays?
GLD-1 RNA inh: 13; Bcl-xL primary: 44*; eLon inh: 9; RTF Ca sens inh: 0; cardiac RTF act: 3

What do the screens show for `CCOC(=O)CN1C(=O)S/C(=C/c2ccco2)C1=O`?
GLD-1 RNA inh: 3; Bcl-xL primary: 8; eLon inh: -8; RTF Ca sens inh: -7; cardiac RTF act: 5

Results for CCN(CC)CCC(=O)Nc1cccc2c1C(=O)c1ccccc1C2=O ?
GLD-1 RNA inh: 13; Bcl-xL primary: 36*; eLon inh: 4

What do the screens show for `O=C(Oc1ccc(C(=S)N2CCCCC2)cc1)c1ccccc1`?
GLD-1 RNA inh: 6; Bcl-xL primary: 1; eLon inh: -9

How did Nc1nc2ccccc2n1C(=O)c1ccc(F)cc1 do in these assays?
GLD-1 RNA inh: -1; Bcl-xL primary: -1; eLon inh: -4; RTF Ca sens inh: 8; cardiac RTF act: -1

How did Cc1ccc(C(=O)N/N=C\c2cc3c(cc2Br)OCO3)s1 do in these assays?
GLD-1 RNA inh: 6; Bcl-xL primary: 1; eLon inh: 12; RTF Ca sens inh: 0; cardiac RTF act: -1

Results for O=c1cc(-c2ccccc2)oc2cc(O)ccc12 ?
eLon inh: 0; RTF Ca sens inh: 4; cardiac RTF act: 9

What do the screens show for `COc1ccc2c(c1)c1nc3ccccc3nc1n2Cc1ccc(OC(C)C)c(OC)c1`?
GLD-1 RNA inh: 17; Bcl-xL primary: 42*; eLon inh: 0; RTF Ca sens inh: -5; cardiac RTF act: 15

Results for O=C(CSc1nnc(CNC(=O)c2cccc(C(F)(F)F)c2)o1)NC1CCCC1 ?
GLD-1 RNA inh: 2; Bcl-xL primary: 12; eLon inh: 1; RTF Ca sens inh: 1; cardiac RTF act: -4

What do the screens show for `C[C@H](CO)N1C[C@H](C)[C@@H](CN(C)C)Oc2c(NC(=O)C3CC3)cccc2C1=O`?
GLD-1 RNA inh: 5; eLon inh: -2; RTF Ca sens inh: -1; cardiac RTF act: -3

Results for Oc1ccc(C2C=C(c3ccc(F)cc3)Nc3ncnn32)cc1 (stereo not given) ?
eLon inh: 14; RTF Ca sens inh: -19; cardiac RTF act: 5

What do the screens show for `Cc1cc(OCc2cc(C(=O)N(C)CC3CCOCC3)no2)cc(C)c1Cl`?
GLD-1 RNA inh: 10; Bcl-xL primary: -1; eLon inh: 0; RTF Ca sens inh: -4; cardiac RTF act: -7

Results for COC(=O)C1=C(C(=O)OC)C(c2ccccc2O)c2sc(=O)[nH]c2S1 (stereo not given) ?
GLD-1 RNA inh: 3; Bcl-xL primary: 33*; eLon inh: 8; RTF Ca sens inh: 11; cardiac RTF act: 1

What do the screens show for `COc1cc(OC)c(OC)cc1/C=C1/Cc2ccccc2C1=O`?
GLD-1 RNA inh: -75; Bcl-xL primary: 18; eLon inh: -86; RTF Ca sens inh: -60; cardiac RTF act: 31*

How did O=C(O)CSCC(=O)NCc1ccc(Cl)cc1Cl do in these assays?
GLD-1 RNA inh: 4; Bcl-xL primary: 4; eLon inh: -1; RTF Ca sens inh: -7; cardiac RTF act: 7

Results for COC(=O)/C(=C/c1ccco1)NC(=O)c1ccc(Br)o1 ?
GLD-1 RNA inh: 3; Bcl-xL primary: 9; eLon inh: -8; RTF Ca sens inh: 5; cardiac RTF act: 1

Results for COc1ccc(C(=O)Nc2nccs2)cc1 ?
GLD-1 RNA inh: 0; Bcl-xL primary: 1; eLon inh: -5; RTF Ca sens inh: 3; cardiac RTF act: -2

What do the screens show for `COC(=O)CNc1c(-c2ccccn2)nc2ccc(Br)cn12`?
GLD-1 RNA inh: 50*; Bcl-xL primary: 47*; eLon inh: 0; RTF Ca sens inh: 1; cardiac RTF act: 11

What do the screens show for `CCN(CC)c1ccc(C=C2SC(=S)NC2=O)cc1`?
eLon inh: inactive; RTF Ca sens inh: -380; cardiac RTF act: 241*

Results for COc1ccccc1N1N=C(c2ccc([N+](=O)[O-])cc2)CC1c1ccccc1 (stereo not given) ?
GLD-1 RNA inh: -2; Bcl-xL primary: 56*; eLon inh: -91; RTF Ca sens inh: -13; cardiac RTF act: 15

What do the screens show for `COc1cccc(N2C(=O)[C@H]3C(C(=O)c4cnccn4)=NN[C@H]3C2=O)c1`?
GLD-1 RNA inh: 3; Bcl-xL primary: 37*; eLon inh: 3

What do the screens show for `CCNC(=S)N/N=C/c1sc(N2CCCCC2)nc1-c1cccs1`?
GLD-1 RNA inh: -47; Bcl-xL primary: -5; eLon inh: -24; RTF Ca sens inh: -19; cardiac RTF act: 33*
